Assay results taken from PMC7862700, “An all-to-all approach to the identification of sequence-specific readers for epigenetic DNA modifications on cytosine”.

Assays:
Assay in all cases: DAPPL (digital affinity profiling via proximity ligation, sequencing); 10 mM Tris-HCl pH 7.5, 50 mM NaCl, 1 mM DTT, 4% glycerol, room temperature, 30 min; GST-TFs on glutathione beads, 16-mer random dsDNA library, 0.1% formaldehyde crosslink after washing; high values mean tight binding
Details in all cases: protein: recombinant; tags: N-terminal GST; dsDNA, one strand shown
ELF4 = ELF4 (Homo sapiens, UniProt Q99607 1-663)
Sequence of ELF4 (Q99607 whole entry, the tested form may be a part): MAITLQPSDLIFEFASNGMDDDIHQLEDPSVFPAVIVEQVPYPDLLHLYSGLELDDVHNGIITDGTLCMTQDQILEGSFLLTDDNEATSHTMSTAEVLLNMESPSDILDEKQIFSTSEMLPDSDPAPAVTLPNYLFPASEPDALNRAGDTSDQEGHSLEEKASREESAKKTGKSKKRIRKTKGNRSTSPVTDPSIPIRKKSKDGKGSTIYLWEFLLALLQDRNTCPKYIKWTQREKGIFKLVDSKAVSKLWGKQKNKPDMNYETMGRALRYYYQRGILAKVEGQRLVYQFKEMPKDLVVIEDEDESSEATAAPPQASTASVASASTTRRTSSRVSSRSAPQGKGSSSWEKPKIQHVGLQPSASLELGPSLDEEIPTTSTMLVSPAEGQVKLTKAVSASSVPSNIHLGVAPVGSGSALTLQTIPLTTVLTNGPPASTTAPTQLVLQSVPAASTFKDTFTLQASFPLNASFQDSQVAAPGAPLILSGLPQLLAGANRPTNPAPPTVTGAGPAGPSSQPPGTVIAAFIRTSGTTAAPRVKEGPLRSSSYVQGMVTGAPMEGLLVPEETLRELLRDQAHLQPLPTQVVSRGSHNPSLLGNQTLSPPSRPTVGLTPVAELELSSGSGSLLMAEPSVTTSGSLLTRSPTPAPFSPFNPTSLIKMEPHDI
Method in brief: (§1)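 Binding signal is defined as a hexamer's read frequency for one factor over its frequency for the tag-only sample. To obtain reads, GST-fused human transcription factors were expressed in yeast, captured on glutathione beads, barcoded with DNA and pooled with that sample. Pools met 200 nmole of a 16-mer random double-stranded DNA library in Tris/NaCl/DTT/glycerol buffer for 30 min at room temperature before washing, 0.1% formaldehyde crosslinking, proximity ligation (BsaI/T4 ligase, 1 h, 37 °C), PCR and Illumina NextSeq500 sequencing.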

ELK4 = biological target: T1, ELK4 (Homo sapiens, UniProt P28324-2 1-405)
T1 sequence: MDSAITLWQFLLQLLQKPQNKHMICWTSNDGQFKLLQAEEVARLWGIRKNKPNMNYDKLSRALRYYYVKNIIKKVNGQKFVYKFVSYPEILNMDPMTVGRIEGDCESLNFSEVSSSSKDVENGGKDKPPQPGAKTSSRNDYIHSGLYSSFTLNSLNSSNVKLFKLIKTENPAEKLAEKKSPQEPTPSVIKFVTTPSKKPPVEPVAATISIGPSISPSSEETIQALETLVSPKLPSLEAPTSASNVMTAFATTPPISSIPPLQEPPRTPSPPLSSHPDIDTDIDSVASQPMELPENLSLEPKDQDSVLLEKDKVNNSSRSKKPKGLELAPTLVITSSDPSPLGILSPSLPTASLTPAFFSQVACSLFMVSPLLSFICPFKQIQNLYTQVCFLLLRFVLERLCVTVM
Method in brief: as §1

ETV2 = biological target: T2, ETV2 (Homo sapiens, UniProt O00321 1-342)
T2 sequence: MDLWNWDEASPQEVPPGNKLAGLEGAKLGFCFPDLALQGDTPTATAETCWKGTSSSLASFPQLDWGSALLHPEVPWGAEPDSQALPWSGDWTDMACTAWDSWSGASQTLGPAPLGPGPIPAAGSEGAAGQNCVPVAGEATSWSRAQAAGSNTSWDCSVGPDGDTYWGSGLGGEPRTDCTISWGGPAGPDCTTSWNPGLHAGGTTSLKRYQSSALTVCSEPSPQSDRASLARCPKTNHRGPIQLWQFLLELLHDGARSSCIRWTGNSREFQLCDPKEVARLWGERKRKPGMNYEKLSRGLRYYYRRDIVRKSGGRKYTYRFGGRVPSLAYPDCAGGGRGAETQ
Method in brief: as §1

ELF3 = biological target: T3, ELF3 (Homo sapiens, UniProt P78545 1-371)
T3 sequence: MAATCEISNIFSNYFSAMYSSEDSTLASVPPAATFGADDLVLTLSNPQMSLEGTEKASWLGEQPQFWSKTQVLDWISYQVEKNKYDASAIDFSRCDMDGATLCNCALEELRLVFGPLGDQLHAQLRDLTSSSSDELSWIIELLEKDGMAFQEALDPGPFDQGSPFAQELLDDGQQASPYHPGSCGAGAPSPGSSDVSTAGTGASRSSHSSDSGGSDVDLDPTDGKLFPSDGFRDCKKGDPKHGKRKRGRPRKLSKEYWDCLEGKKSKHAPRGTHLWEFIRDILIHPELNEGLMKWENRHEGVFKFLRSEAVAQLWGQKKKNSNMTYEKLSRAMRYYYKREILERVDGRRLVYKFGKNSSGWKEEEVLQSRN
Method in brief: as §1

ERF = biological target: T4, ERF (Homo sapiens, UniProt P50548 1-548)
T4 sequence: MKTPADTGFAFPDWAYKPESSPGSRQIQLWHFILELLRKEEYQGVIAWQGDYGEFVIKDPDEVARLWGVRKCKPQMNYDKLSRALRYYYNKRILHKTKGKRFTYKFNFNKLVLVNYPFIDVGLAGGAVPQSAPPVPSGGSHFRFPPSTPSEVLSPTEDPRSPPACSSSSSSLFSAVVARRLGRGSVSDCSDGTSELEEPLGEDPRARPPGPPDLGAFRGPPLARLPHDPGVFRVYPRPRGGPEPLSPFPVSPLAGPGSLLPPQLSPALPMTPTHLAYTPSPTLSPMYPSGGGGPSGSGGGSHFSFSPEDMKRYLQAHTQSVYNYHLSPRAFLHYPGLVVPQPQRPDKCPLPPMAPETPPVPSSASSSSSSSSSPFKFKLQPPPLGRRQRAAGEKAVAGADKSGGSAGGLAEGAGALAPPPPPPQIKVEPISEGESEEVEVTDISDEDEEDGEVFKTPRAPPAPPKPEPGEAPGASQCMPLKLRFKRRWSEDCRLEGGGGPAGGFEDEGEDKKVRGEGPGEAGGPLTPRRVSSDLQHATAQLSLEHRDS
Method in brief: as §1

ETV3L = biological target: T5, ETV3L (Homo sapiens, UniProt Q6ZN32 1-361)
T5 sequence: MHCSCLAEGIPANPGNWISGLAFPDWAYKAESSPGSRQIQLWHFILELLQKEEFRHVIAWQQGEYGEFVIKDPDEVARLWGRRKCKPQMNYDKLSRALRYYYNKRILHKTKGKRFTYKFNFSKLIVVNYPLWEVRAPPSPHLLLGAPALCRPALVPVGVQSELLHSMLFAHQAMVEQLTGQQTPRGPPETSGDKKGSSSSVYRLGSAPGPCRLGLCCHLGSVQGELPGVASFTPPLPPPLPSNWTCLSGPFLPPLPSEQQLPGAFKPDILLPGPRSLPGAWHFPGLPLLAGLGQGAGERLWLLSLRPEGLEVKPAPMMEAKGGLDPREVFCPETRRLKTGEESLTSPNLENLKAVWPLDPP
Method in brief: as §1

ETS2 = biological target: T6, ETS2 (Homo sapiens, UniProt P15036 1-469)
T6 sequence: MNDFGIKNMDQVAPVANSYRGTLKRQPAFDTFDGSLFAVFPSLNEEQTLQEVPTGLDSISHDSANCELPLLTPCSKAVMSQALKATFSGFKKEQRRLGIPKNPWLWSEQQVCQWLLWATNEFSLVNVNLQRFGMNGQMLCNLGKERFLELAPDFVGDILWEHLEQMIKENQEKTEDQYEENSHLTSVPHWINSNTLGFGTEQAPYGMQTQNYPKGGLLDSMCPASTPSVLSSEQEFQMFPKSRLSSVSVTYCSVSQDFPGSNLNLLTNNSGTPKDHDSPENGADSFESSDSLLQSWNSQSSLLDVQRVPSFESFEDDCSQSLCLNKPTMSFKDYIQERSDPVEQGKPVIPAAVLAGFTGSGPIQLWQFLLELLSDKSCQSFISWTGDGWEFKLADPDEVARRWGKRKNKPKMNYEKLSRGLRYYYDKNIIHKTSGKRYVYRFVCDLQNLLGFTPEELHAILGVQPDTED
Method in brief: as §1

ETV7 = biological target: T7, ETV7 (Homo sapiens, UniProt Q9Y603 1-341)
T7 sequence: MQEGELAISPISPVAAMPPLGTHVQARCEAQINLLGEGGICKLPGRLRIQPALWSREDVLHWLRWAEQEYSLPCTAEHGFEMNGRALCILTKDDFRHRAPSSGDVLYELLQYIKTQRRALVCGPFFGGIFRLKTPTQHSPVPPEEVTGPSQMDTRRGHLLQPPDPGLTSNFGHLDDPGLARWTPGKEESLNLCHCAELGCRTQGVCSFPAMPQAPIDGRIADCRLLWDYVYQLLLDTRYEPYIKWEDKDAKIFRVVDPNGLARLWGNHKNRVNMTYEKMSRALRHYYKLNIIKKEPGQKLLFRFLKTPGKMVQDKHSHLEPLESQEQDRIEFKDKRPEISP
Method in brief: as §1

ETV3 = biological target: T8, ETV3 (Homo sapiens, UniProt P41162-2 1-143)
T8 sequence: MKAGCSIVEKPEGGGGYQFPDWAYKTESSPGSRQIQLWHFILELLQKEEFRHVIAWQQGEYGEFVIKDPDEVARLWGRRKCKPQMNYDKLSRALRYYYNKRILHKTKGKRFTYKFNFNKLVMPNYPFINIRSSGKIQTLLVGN
Method in brief: as §1

ETV6 = ETV6 (Homo sapiens, UniProt P41212 1-452)
Sequence of ETV6 (P41212 whole entry): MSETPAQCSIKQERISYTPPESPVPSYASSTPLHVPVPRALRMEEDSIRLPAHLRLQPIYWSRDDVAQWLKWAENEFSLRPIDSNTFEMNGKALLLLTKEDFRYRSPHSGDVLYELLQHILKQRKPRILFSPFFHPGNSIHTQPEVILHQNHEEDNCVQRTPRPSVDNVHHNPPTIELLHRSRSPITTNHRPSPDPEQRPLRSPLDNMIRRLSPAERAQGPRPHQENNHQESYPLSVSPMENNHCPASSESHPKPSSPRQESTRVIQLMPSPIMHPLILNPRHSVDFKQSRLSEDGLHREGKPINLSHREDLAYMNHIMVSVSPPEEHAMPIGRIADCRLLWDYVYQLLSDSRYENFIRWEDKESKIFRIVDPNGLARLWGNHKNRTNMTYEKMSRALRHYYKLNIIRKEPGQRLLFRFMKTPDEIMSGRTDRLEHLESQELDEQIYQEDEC
Method in brief: as §1

TGGCCA
binding signal (ELF4): 1.13 fold enrichment (6-mer frequency, TF over GST control)
binding signal (ELK4): 1.08 fold enrichment (6-mer frequency, TF over GST control)
binding signal (ETV2): 1.02 fold enrichment (6-mer frequency, TF over GST control)
binding signal (ELF3): 1.04 fold enrichment (6-mer frequency, TF over GST control)
binding signal (ERF): 1.06 fold enrichment (6-mer frequency, TF over GST control)
binding signal (ETV3L): 1.04 fold enrichment (6-mer frequency, TF over GST control)
binding signal (ETS2): 1.07 fold enrichment (6-mer frequency, TF over GST control)
binding signal (ETV7): 1.09 fold enrichment (6-mer frequency, TF over GST control)
binding signal (ETV3): 1 fold enrichment (6-mer frequency, TF over GST control)
binding signal (ETV6): 1.09 fold enrichment (6-mer frequency, TF over GST control)
